Measurements published in PubChem BioAssay (NCI).
Compounds without any hit were thinned out: in the full panel of roughly 83,000, 20% have a hit.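 Percent growth is the endpoint: 0 to 100 indicates growth inhibition (40 means 60% inhibition), 0 means no net growth, and negative values indicate cell death.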 Values without a mark were called inactive. The source made the active and inactive calls. How the source made its calls: active means growth percent below 10; inactive means the rest.

These compounds were tested on HL-60(TB) leukemia (assay: NCI-60 one-dose screen, 48 h (100 = growth as untreated, 0 = no growth, -100 = all killed)). Settings: 10 µM unless noted.

Q: For Nc1ncc(-c2ccc3ncnc(N4CCc5cc(F)c(F)cc54)c3c2)cn1, which growth is on record?
A: 37.1%

Q: For O=c1c2c(O)cccc2oc2c3c(cc(O)c12)O[C@H]1OC=C[C@@H]31, which growth is on record?
A: 89.7%

Q: How did the growth turn out when CC(C)(C)Nc1nc2c(OCCc3ccccc3)cccn2c1-c1ccccc1Cl was run?
A: -31.6% (active)

Q: C#C[C@]1(O)CC[C@H]2[C@@H]3CC=C4c5sc(N(C)c6ccccc6)nc5CC[C@]4(C)[C@H]3CC[C@@]21C was tested. Which growth did it give?
A: 61.8%

Q: O=C(CSc1nc2sc3c(c2c(=O)n1-c1ccc(Cl)cc1)CCCC3)N/N=C/c1ccc(F)cc1 was tested. Which growth did it give?
A: 97.9%

Q: CCO/C=N/C1=C(C#N)C(c2ccc(OC)cc2)c2sc3c(C)cccc3c2O1 (stereo not drawn) was tested. Which growth did it give?
A: -18.5% (active)

Q: How did the growth turn out when CCCCCc1ccc(S(=O)(=O)Nc2cc(-c3csc(NC(=O)CN4CCN(C)CC4)n3)ccc2N2CCN(C)CC2)cc1 was run?
A: -48.8% (active)

Q: For Oc1ccc(-c2nnc(SCc3ccc(O)c4ncccc34)n2-c2ccccc2)cc1, which growth is on record?
A: 1.26% (active)

Q: How did the growth turn out when CC(C)NC(=O)c1cc(-c2ccc(NC(=O)Nc3ccc(N4CCOCC4)c(C(F)(F)F)c3)cc2)nc2cccnc12 was run?
A: 12.6%

Q: For CS(=O)(=O)Nc1cc(-c2ccc3ncc(C#N)c(N[C@H](CO)c4ccccc4)c3c2)cnc1Cl, which growth is on record?
A: 25%

Q: COc1ccc2c(c1)c(-c1nnc(N)nc1-c1c[nH]c3ccc(F)cc13)cn2C was tested. Which growth did it give?
A: -0.122% (active)

Q: COc1ccc2oc3c4[nH]c5ccccc5c4c4c(c3c2c1)C(=O)N(O)C4=O was tested. Which growth did it give?
A: 102%

Q: O=C(NNc1nc2cc(F)ccc2n2c(CN3CCCC3)ccc12)c1cnccn1 was tested. Which growth did it give?
A: -30.9% (active)

Q: How did the growth turn out when O=C(COc1cccc2cccnc12)Nc1ccc(C(=O)/C=C/c2ccc(Cl)cc2)cc1 was run?
A: 64.4%

Q: For COc1cc(-c2nn(C(C)(C)C)cc2-c2ccnc(NCCCNS(=O)(=O)c3ccc(Cl)cc3)n2)ccc1Cl, which growth is on record?
A: 64.9%

Q: For O=C1/C(=C/C=C/c2ccco2)SC(=S)N1c1ccccc1, which growth is on record?
A: 51.8%

Q: With CCCCCCCn1cc2c(N[C@H](C)c3ccccc3)ncnc2n1 as the compound, how does the growth read?
A: 117%

Q: Which growth does the source give for Cc1cc(=O)[nH]c(O)c1C#N here?
A: 100%

Q: How did the growth turn out when CNC(=O)c1cc(Oc2ccc3nc(NC(=O)c4cc(N5CCOCC5)cc(C(F)(F)F)c4)sc3c2)ccn1 was run?
A: 68%

Q: Which growth does the source give for CCOC(=O)c1ccc(NC2=C(Cl)C(=O)c3nc(C)ccc3C2=O)cc1 here?
A: 47.5%

Q: Cc1cccc(N2CCN(C3=C(Cl)C(=O)c4ncccc4C3=O)CC2)c1 was tested. Which growth did it give?
A: 7.3% (active)

Q: With COc1ccc(/C=C/C(=O)c2nnn(-c3ccc(C(=O)O)cc3)c2C)cc1OC as the compound, how does the growth read?
A: 83.2%

Q: Which growth does the source give for N#C/C(=C\c1ccc(Cl)cc1Cl)C(N)=O here?
A: 90.9%

Q: How did the growth turn out when CCc1cccc2c3c(sc12)C(c1ccc(F)cc1)C(C#N)=C(/N=C/c1ccc(Cl)cc1)O3 (stereo not drawn) was run?
A: 7.08% (active)

Q: With O=C(Nc1ccc(Cl)cc1)Nc1nc2ccc([N+](=O)[O-])cc2s1 as the compound, how does the growth read?
A: -51% (active)

Q: How did the growth turn out when NC(=O)c1ncn2c(=O)n(CCF)nnc12 was run?
A: 29.6%

Q: COc1cc(-c2ccc3ncnc(NCc4ccccc4)c3c2)cnc1OC was tested. Which growth did it give?
A: 66%

Q: With C=CCOc1cccc(/C=C2\SC(=S)N(C3CC(=O)N(c4ccc(Br)cc4)C3=O)C2=O)c1 (stereo not drawn) as the compound, how does the growth read?
A: 108%
